Measured values: PubChem BioAssay AID1159580 (chemical genetic matrix, 2015)
The campaign covered roughly 5,500 compounds. About 2,000 (36%) were called active. Roughly 18% stayed inconclusive and do not appear here. Cut-off read from the data, not from the text of the source: active = normalized growth mostly below about 0.91 (no sharp cut-off); inconclusive = no clear call, values can overlap the other calls; inactive = mostly above about 0.92. The list shows a part of the results.

Assay: chemical genetic growth profiling, strain panel (AID 1159580);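 note: tested at 20 µM; growth read once vehicle control cultures reached saturation at 30 °C; 1 = growth at the plate median or of vehicle wells; lower values mean less growth of the strain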
Details: S. cerevisiae deletion strains, growth OD
[1] = locus YAL013W, strain DEP1, active compounds read low
[2] = locus YCL061C, strain MRC1 (second series), active compounds read low
[3] = locus YDR150W, strain NUM1, active compounds read low
[4] = locus YDR363W, strain ESC2, active compounds read low
[5] = locus YER002W, strain NOP16, active compounds read low
[6] = locus YNL175C, strain NOP13, active compounds read low
[7] = locus YNL224C, strain SQS1, active compounds read low

Measured: normalized growth

O=C(O)C1=CCNCC1
inactive: [1] 0.953 | locus YAL021C, strain ccr4, active compounds read low 0.979 | locus YAL026C, strain drs2, active compounds read low 1.02 | locus YAL030W, strain snc1, active compounds read low 1.02 | locus YBL061C, strain skt5, active compounds read low 1.01 | locus YBR009C, strain hhf1, active compounds read low 1.03 | locus YBR023C, strain chs3, active compounds read low 1.01 | locus YBR171W, strain sec66, active compounds read low 1.01 | locus YBR231C, strain swc5, active compounds read low 1.05 | locus YBR279W, strain paf1, active compounds read low 1.01 | locus YCL011C, strain gbp2, active compounds read low 1.01 | locus YCL016C, strain dcc1, active compounds read low 1.02 | [2] 0.984 | locus YCL061C, strain MRC1, active compounds read low 1.02 | locus YCL069W, strain vba3, active compounds read low 1.01 | locus YCR088W, strain abp1, active compounds read low 1.02 | locus YDL005C, strain med2, active compounds read low 1.01 | locus YDL040C, strain nat1, active compounds read low 1 | locus YDR001C, strain nth1, active compounds read low 1.01 | locus YDR069C, strain doa4, active compounds read low 1.03 | locus YDR137W, strain rgp1, active compounds read low 0.985 | [3] 0.991 | locus YDR159W, strain sac3, active compounds read low 1.02 | locus YDR195W, strain ref2 0.996 | locus YDR297W, strain sur2, active compounds read low 1.01 | locus YDR334W, strain swr1, active compounds read low 1.02 | locus YDR335W, strain msn5, active compounds read low 1.02 | [4] 0.979 | locus YDR392W, strain spt3, active compounds read low 0.98 | locus YEL003W, strain gim4, active compounds read low 1.02 | locus YEL037C, strain rad23, active compounds read low 1.01 | locus YEL061C, strain CIN8 (second series), active compounds read low 1.01 | [5] 0.993 | locus YER015W, strain faa2, active compounds read low 1.02 | locus YER016W, strain bim1, active compounds read low 1.02 | locus YER111C, strain swi4, active compounds read low 1.01 | locus YER155C, strain BEM2 (second series), active compounds read low 1.05 | locus YFR010W, strain ubp6, active compounds read low 1.02 | locus YGL167C, strain pmr1, active compounds read low 1.02 | locus YGL173C, strain kem1, active compounds read low 1.01 | locus YGL227W, strain vid30, active compounds read low 1.01 | locus YGL240W, strain doc1, active compounds read low 1.03 | locus YGL253W, strain hxk2, active compounds read low 1.01 | locus YHR013C, strain ard1, active compounds read low 1.02 | locus YHR027C, strain rpn1, active compounds read low 1.02 | locus YHR030C, strain SLT2, active compounds read low 1.04 | locus YHR079C, strain IRE1, active compounds read low 1.05 | locus YHR142W, strain chs7, active compounds read low 0.988 | locus YJL092W, strain hpr5, active compounds read low 1.01 | locus YJL095W, strain BCK1 (second series), active compounds read low 1.02 | locus YJL095W, strain BCK1, active compounds read low 1.03 | locus YJL115W, strain asf1, active compounds read low 1.02 | locus YJL129C, strain trk1, active compounds read low 1.01 | locus YJL154C, strain vps35, active compounds read low 1.01 | locus YJL164C, strain tpk1, active compounds read low 1.01 | locus YJL166W, strain qcr8, active compounds read low 1.01 | locus YJL187C, strain SWE1, active compounds read low 1.01 | locus YJR066W, strain TOR1, active compounds read low 0.961 | locus YJR075W, strain HOC1, active compounds read low 0.978 | locus YKL160W, strain elf1, active compounds read low 0.99 | locus YKR026C, strain gcn3, active compounds read low 1.02 | locus YKR091W, strain srl3, active compounds read low 1.01 | locus YLL001W, strain dnm1, active compounds read low 1.01 | locus YLL026W, active compounds read low 1.01 | locus YLL041C, strain sdh2, active compounds read low 1.01 | locus YLR027C, strain aat2, active compounds read low 1.01 | locus YLR113W, strain HOG1, active compounds read low 1.06 | locus YLR221C, strain rsa3, active compounds read low 1.02 | locus YLR258W, strain gsy2, active compounds read low 1.04 | locus YLR262C, strain YPT6 (second series), active compounds read low 1.01 | locus YLR320W, strain mms22, active compounds read low 1.03 | locus YLR342W, strain FKS1, active compounds read low 1.03 | locus YLR357W, strain rsc2, active compounds read low 1.03 | locus YLR370C, strain arc18, active compounds read low 1.02 | locus YLR384C, strain iki3, active compounds read low 1.01 | locus YML120C, strain ndi1, active compounds read low 1.01 | locus YMR058W, strain fet3, active compounds read low 1.02 | locus YMR125W, strain sto1, active compounds read low 1.02 | locus YMR129W, active compounds read low 1.01 | locus YMR205C, strain PFK2, active compounds read low 1.03 | locus YMR231W, strain pep5, active compounds read low 1.01 | locus YNL071W, strain lat1, active compounds read low 1.02 | locus YNL128W, strain TEP1, active compounds read low 0.982 | locus YNL153C, strain GIM3, active compounds read low 0.965 | [6] 0.994 | locus YNL183C, strain NPR1, active compounds read low 0.958 | locus YNL209W, strain ssb2, active compounds read low 1.01 | [7] 0.982 | locus YNL248C, strain rpa49, active compounds read low 0.98 | locus YNL322C, strain KRE1 (second series), active compounds read low 1.01 | locus YNL322C, strain KRE1, active compounds read low 0.991 | locus YNR049C, strain mso1, active compounds read low 1.02 | locus YOR001W, strain rrp6, active compounds read low 1 | locus YOR070C, strain gyp1, active compounds read low 1.02 | locus YOR080W, strain dia2, active compounds read low 1.03 | locus YOR083W, strain WHI5, active compounds read low 0.982 | locus YOR106W, strain vam3, active compounds read low 0.986 | locus YOR231W, strain MKK1, active compounds read low 1.04 | locus YOR265W, strain rbl2, active compounds read low 1.01 | locus YOR270C, strain vph1, active compounds read low 1.02 | locus YOR290C, strain snf2, active compounds read low 1.01 | locus YPL051W, strain arl3, active compounds read low 1.01 | locus YPL055C, strain LGE1, active compounds read low 0.974 | locus YPL078C, strain atp4, active compounds read low 0.991 | locus YPL106C, strain sse1, active compounds read low 1.02 | locus YPL240C, strain hsp82, active compounds read low 1 | locus YPL256C, strain CLN2, active compounds read low 1.05

C=C(C)C1CC=C(C(=O)O)CC1 (stereo unspecified)
inactive: [1] 1.01 | locus YAL040C, strain CLN3, active compounds read low 0.991 | [2] 1.01 | [3] 0.986 | [4] 0.961 | [5] 1.02 | locus YGR229C, strain SMI1, active compounds read low 0.978 | locus YMR263W, strain SAP30, active compounds read low 0.997 | locus YMR307W, strain GAS1, active compounds read low 0.996 | [6] 1.01 | locus YNL197C, strain WHI3, active compounds read low 1 | [7] 1.01 | locus YOR083W, strain WHI5 (second series), active compounds read low 0.961 | locus YPL241C, strain CIN2, active compounds read low 1
